# Measured values taken from PubChem BioAssay (NCI).
# About 83,000 compounds went through this panel and 20% of them were active in at least one assay; those are over-represented in the sample as a whole.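 The endpoint reported here, percent growth, reads 100 for growth as untreated, 0 for no net growth and -100 for all cells dead.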 Active and inactive are the calls of the source. Rule for the calls: active = growth percent below 10; inactive = the rest.
# Test system: CAKI-1 renal
# Test: NCI-60 one-dose screen, 48 h (100 = growth as untreated, 0 = no growth, -100 = all killed)
# Conditions: 10 µM
row,Structure (SMILES),growth
1,CCCCCCCNc1nc(C=O)ncc1-c1ccc(C(F)(F)F)cc1,98.4% (inactive)
2,CCCCCCN1CCN(Cc2ccc(N(CC)CC)cc2)C(=O)C1=O,41.6% (inactive)
3,O=C(Nc1cccc(-n2cc(-c3ccncc3)c(-c3ccc(O)c(Cl)c3)n2)c1)Nc1ccc(Cl)c(Cl)c1,-21.1% (active)
4,S=C1SCC(c2ccccc2)S1 (configuration not stated),97.1% (inactive)
5,COc1cccc(C(=O)Nc2ccc(CN3CCc4nc5cc(OC)c(OC)cc5cc43)cc2)c1,21.7% (inactive)
6,COc1ccc(-c2nn(-c3cccc(NC(=O)c4cc(C(F)(F)F)cc(C(F)(F)F)c4)c3)cc2-c2ccncc2)cc1Cl,50.1% (inactive)
7,O=C(Nc1ccccc1)Nc1cccc(-n2cc(-c3ccncc3)c(-c3ccc(O)c(Cl)c3)n2)c1,30.1% (inactive)
8,N#CCCN1C/C(=C/c2ccc(Cl)cc2)C(=O)/C(=C/c2ccc(Cl)cc2)C1,-9.22% (active)
9,COc1ccc(-c2nn(-c3cccc(NC(=O)c4cccc(C(F)(F)F)c4)c3)cc2-c2ccncc2)cc1Cl,11.3% (inactive)
10,COc1ccc([N+](=O)[O-])c(C(=O)O)c1,95.7% (inactive)
11,O=C(Nc1cccc(-n2cc(-c3ccncc3)c(-c3ccc(O)c(Cl)c3)n2)c1)c1cccc(C(F)(F)F)c1,12.2% (inactive)
12,COc1cccc(NC(=O)c2sc3nc4c(cc3c2N)C(O)CCC4)c1 (configuration not stated),34.4% (inactive)
13,O=S(=O)(NCCCNc1nccc(-c2c(-c3ccc(F)cc3)nc3sccn23)n1)c1ccc2ccccc2c1,33.2% (inactive)
14,COc1ccc(-c2nn(-c3cccc(NC(=O)Nc4cccc(C(F)(F)F)c4)c3)cc2-c2ccncc2)cc1Cl,1.63% (active)
15,COc1ccc(-c2nn(-c3cccc(NC(=O)c4ccc(Cl)c(Cl)c4)c3)cc2-c2ccncc2)cc1Cl,73.1% (inactive)
16,Cc1c(Cl)cccc1NC(=O)c1sc2nc3c(cc2c1N)C(=O)CCC3,23.9% (inactive)
17,COc1cc(/C=C/C(=O)c2ccc(Cl)cc2)ccc1OS(=O)(=O)c1ccc(C)cc1,82.5% (inactive)
18,O=C(N/N=C/c1cc2ccccc2c2ccccc12)c1cc(O)c(O)c(O)c1,43.7% (inactive)
19,COc1ccc(-c2nn(-c3cccc(NC(=O)c4ccc(N5CCOCC5)c(C(F)(F)F)c4)c3)cc2-c2ccncc2)cc1Cl,47.9% (inactive)

row,Structure (SMILES),growth
1,COc1ccc(-c2cc(/C=C/C(=O)c3cc(OC)c(OC)c(OC)c3)[nH]n2)cc1OC,4.66% (active)
2,CC1=C(N2CCOCC2)C(N2CCOCC2)=C(C)C(=O)C1=O,101% (inactive)
3,Cc1ccc(C)c(C(O)(c2cc(C)ccc2C)C2(O)CCCCC2)c1,80.5% (inactive)
4,COc1ccc(-c2nn(-c3cccc(NC(=O)c4ccc5c(c4)OCCO5)c3)cc2-c2ccncc2)cc1Cl,15% (inactive)
5,Cc1ncc(-c2ccoc2)c(NC2CCCCCC2)n1,94.4% (inactive)
6,O=S(=O)(NCCNc1nccc(-c2c(-c3ccc(F)cc3)nc3sccn23)n1)c1ccc2ccccc2c1,68.5% (inactive)
7,COc1ccc2c(c1)nc(N)c1c3cccnc3cn21,-15.7% (active)
8,O=C(Nc1cccc(-n2cc(-c3ccncc3)c(-c3ccc(O)c(Cl)c3)n2)c1)c1ccc(Cl)c(Cl)c1,13% (inactive)
9,CCN1CCCC1CNC(=O)c1ncc(-c2ccc(C(F)(F)F)cc2)c(NC2CCCCCC2)n1 (configuration not stated),83% (inactive)
10,Clc1ccc(-c2cn(-c3ccccc3)c(-c3ccccc3)n2)c(Cl)c1,-22.8% (active)
11,CCCCCCCCCCCCCCCC(=O)OC1[C@@H](OC(=O)CCCCCCCCCCCCCCC)[C@@H](C(=O)N[C@@H](CCCCN)C(=O)OC)O[C@H]1n1cnc2c(=O)[nH]c(NC(=O)C(C)C)nc21 (some centres not stated),94% (inactive)
12,O=c1oc2cc(OS(=O)(=O)c3ccccc3)ccc2c2c1CCCCC2,73.9% (inactive)
13,O=C1Nc2ccccc2C1=NC1CCCCC1,79.3% (inactive)
14,O=C(Nc1cccc(-n2cc(-c3ccncc3)c(-c3ccc(O)c(Cl)c3)n2)c1)c1ccc(N2CCOCC2)c(C(F)(F)F)c1,26.5% (inactive)
15,O=C(Nc1ccc(OS(=O)(=O)c2ccccc2)cc1)C12CC3CC(CC(C3)C1)C2,54.7% (inactive)
16,O=C(Nc1cccc(-n2cc(-c3ccncc3)c(-c3ccc(O)c(Cl)c3)n2)c1)c1cc(C(F)(F)F)cc(C(F)(F)F)c1,30.7% (inactive)
17,CCCC#CCN(CC)CC,88.2% (inactive)
18,Cc1ccc(S(=O)(=O)OCCN(CCOS(=O)(=O)c2ccc(C)cc2)c2c[nH]c(=O)[nH]c2=O)cc1,97.5% (inactive)
